Consider seven molecules from the supplement of paper PMC9262897, “Low-cost anti-mycobacterial drug discovery using engineered E. coli” (Nature Communications, 2022).

Where a name gives a salt, the structure may show the parent alone. ± gives the standard deviation of the averaged measurements.

What all share (test): growth (OD600 after 10 h); higher = more growth (less inhibition)
For assay [1], the system named is E. coli TESEC Alr+ wild-type control. As to conditions: compound 0.1 mM; raw OD600 reference: median of DMSO wells 0.241, cell-free background 0.041. The procedure:
(§1)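 TESEC Mtb Alr E. coli, or the Alr+ wild-type control, in 384-well plates with Prestwick library compounds at 0.1 mM and 1% DMSO, across arabinose induction levels of 1E3 to 1E7 nM. Growth is read as OD600 after 10 h at 37 °C in triplicate biological replicates.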

Assay [2] relates to E. coli TESEC Mtb Alr. As to conditions: compound 0.1 mM. On the procedure:
as §1

In a further assay the test system is E. coli TESEC Mtb Asd. As to conditions: compound 0.1 mM. On the procedure: (§2)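 TESEC E. coli strains in which the native enzyme is deleted and replaced by arabinose-inducible Mtb Asd, DapB, CysH or TrpD, each grown in its selective medium. Strains were screened against the Prestwick library at 0.1 mM and 1% DMSO in 384-well format at low and high arabinose induction. Growth is read as OD600 after 10 h in triplicate.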

The test system of the next assay is E. coli TESEC Mtb DapB. The settings on record: compound 0.1 mM. On the procedure: as §2
The test system of assay [3] is E. coli TESEC Mtb Alr. The settings on record: compound 0.1 mM. The procedure:
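TESEC Mtb Alr E. coli (ΔaraC ΔtolC ΔentC Δalr ΔdadX, arabinose-inducible Mtb Alr) or the Alr+ wild-type control strain, grown in defined M9-fructose medium without D-alanine in 96-well plates with Prestwick library compounds at 0.1 mM and 1% DMSO. Low Alr induction is 0.1 µM arabinose and high induction is 10 mM arabinose.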
The source holds these as a separate data set.

[4] abbreviates: arabinose 1000 nM, raw OD600 reference: median of DMSO wells 0.294, cell-free background 0.041.
Setting [5] is: arabinose 10000 nM, raw OD600 reference: median of DMSO wells 0.264, cell-free background 0.041.
[6] abbreviates: arabinose 100000 nM, raw OD600 reference: median of DMSO wells 0.201, cell-free background 0.041.
The mark [7] stands for this setting: arabinose 1000000 nM, raw OD600 reference: median of DMSO wells 0.193, cell-free background 0.041.
Where [8] appears, read: arabinose 10000000 nM, raw OD600 reference: median of DMSO wells 0.146, cell-free background 0.041.
Setting [9] is: arabinose induction (level): High, raw OD600 reference: median of DMSO wells 0.331, cell-free background 0.041.
The mark [10] stands for this setting: arabinose induction (level): Low, raw OD600 reference: median of DMSO wells 0.417, cell-free background 0.041.
The mark [11] stands for this setting: arabinose induction (level): High, raw OD600 reference: median of DMSO wells […], cell-free background 0.041.
Setting [12] is: arabinose induction (level): Low, raw OD600 reference: median of DMSO wells 0.227, cell-free background 0.041.
Where [13] appears, read: arabinose 100 nM, raw OD600 reference: median of DMSO wells 0.413, cell-free background 0.052.
[14] abbreviates: arabinose 10000000 nM, raw OD600 reference: median of DMSO wells […], cell-free background 0.052.

With `CC(=O)O[C@@]12CO[C@@H]1C[C@H](O)[C@@]1(C)C(=O)[C@H](O)C3=C(C)[C@@H](OC(=O)[C@H](O)[C@@H](NC(=O)OC(C)(C)C)c4ccccc4)C[C@@](O)([C@@H](OC(=O)c4ccccc4)[C@H]21)C3(C)C` [Docetaxel], the growth in assay [1] came to 0.266 ± 0.005; in the assay on E. coli TESEC Mtb Alr [2] (setting [4]), 0.34 ± 0.0038; in the assay with E. coli TESEC Mtb Alr [2] (setting [5]), 0.299 ± 0.014; with E. coli TESEC Mtb Alr [2] (setting [6]) it was 0.311 ± 0.094; in the assay on E. coli TESEC Mtb Alr [2] (setting [7]), 0.134 ± 0.011; in the assay on E. coli TESEC Mtb Alr [2] (setting [8]), 0.206 ± 0.02. For the same molecule, the growth with E. coli TESEC Mtb Asd (setting [9]) turned out to be 0.248 ± 0.011; in the assay with E. coli TESEC Mtb Asd (setting [10]) it was 0.373 ± 0.071; with E. coli TESEC Mtb DapB (setting [11]) it was 0.204 ± 0.016; with E. coli TESEC Mtb DapB (setting [12]) it was 0.229 ± 0.047; in the assay on E. coli TESEC Mtb Alr [3] (setting [13]), 0.4282 ± 0.0041; with E. coli TESEC Mtb Alr [3] (setting [14]), 0.297 ± 0.0093.

`CN1CCC(=C2c3ccccc3C=Cc3ccccc32)CC1` [Cyproheptadine hydrochloride]: the growth in assay [1] worked out at 0.145 ± 0.0056; with E. coli TESEC Mtb Alr [2] (setting [4]), 0.163 ± 0.02; in the assay with E. coli TESEC Mtb Alr [2] (setting [5]) it was 0.16 ± 0.0079; in the assay with E. coli TESEC Mtb Alr [2] (setting [6]) it was 0.12 ± 0.0049; in the assay with E. coli TESEC Mtb Alr [2] (setting [7]) it was 0.0596 ± 0.00044; in the assay with E. coli TESEC Mtb Alr [2] (setting [8]), 0.0772 ± 0.00078. For the same molecule, the growth in the assay on E. coli TESEC Mtb Asd (setting [9]) worked out at 0.15 ± 0.0059; in the assay with E. coli TESEC Mtb Asd (setting [10]) it was 0.186 ± 0.0032; in the assay with E. coli TESEC Mtb DapB (setting [11]), 0.175 ± 0.015; with E. coli TESEC Mtb DapB (setting [12]) it was 0.192 ± 0.011; with E. coli TESEC Mtb Alr [3] (setting [13]), 0.4129 ± 0.0017; in the assay on E. coli TESEC Mtb Alr [3] (setting [14]) it was 0.276 ± 0.016.

On to `Cc1scc2c1N(C(=O)CN1CCN(C)CC1)c1ccccc1NC2=O` [Telenzepine dihydrochloride], for which the growth amounted to 0.242 ± 0.0054 in assay [1]; 0.309 ± 0.0066 in the assay with E. coli TESEC Mtb Alr [2] (setting [4]); 0.241 ± 0.0053 with E. coli TESEC Mtb Alr [2] (setting [5]); 0.208 ± 0.012 in the assay with E. coli TESEC Mtb Alr [2] (setting [6]); 0.162 ± 0.0049 in the assay on E. coli TESEC Mtb Alr [2] (setting [7]); 0.153 ± 0.0031 in the assay on E. coli TESEC Mtb Alr [2] (setting [8]). For the same molecule, the growth is 0.321 ± 0.083 in the assay with E. coli TESEC Mtb Asd (setting [9]); 0.442 ± 0.025 with E. coli TESEC Mtb Asd (setting [10]); 0.1919 ± 0.0014 in the assay with E. coli TESEC Mtb DapB (setting [11]); 0.264 ± 0.071 with E. coli TESEC Mtb DapB (setting [12]); 0.407 ± 0.011 with E. coli TESEC Mtb Alr [3] (setting [13]); 0.338 ± 0.0097 with E. coli TESEC Mtb Alr [3] (setting [14]).

`NS(=O)(=O)c1cc(C2(O)NC(=O)c3ccccc32)ccc1Cl` (centres undefined) [Chlorthalidone]: the growth stood at 0.223 ± 0.0025 in assay [1]; 0.285 ± 0.012 in the assay with E. coli TESEC Mtb Alr [2] (setting [4]); 0.255 ± 0.0039 with E. coli TESEC Mtb Alr [2] (setting [5]); 0.193 ± 0.0099 in the assay on E. coli TESEC Mtb Alr [2] (setting [6]); 0.168 ± 0.003 in the assay with E. coli TESEC Mtb Alr [2] (setting [7]); 0.144 ± 0.0027 in the assay on E. coli TESEC Mtb Alr [2] (setting [8]). For the same molecule, the growth was determined as 0.393 ± 0.037 in the assay on E. coli TESEC Mtb Asd (setting [9]); 0.462 ± 0.078 with E. coli TESEC Mtb Asd (setting [10]); 0.205 ± 0.016 in the assay with E. coli TESEC Mtb DapB (setting [11]); 0.208 ± 0.017 with E. coli TESEC Mtb DapB (setting [12]); 0.415 ± 0.01 with E. coli TESEC Mtb Alr [3] (setting [13]); 0.3322 ± 0.002 in the assay with E. coli TESEC Mtb Alr [3] (setting [14]).

For the molecule `COC(=O)Nc1nc2cc(Sc3ccccc3)ccc2[nH]1` [Fenbendazole], the growth stood at 0.233 ± 0.0041 in assay [1]; 0.273 ± 0.022 with E. coli TESEC Mtb Alr [2] (setting [4]); 0.273 ± 0.012 in the assay on E. coli TESEC Mtb Alr [2] (setting [5]); 0.189 ± 0.012 in the assay with E. coli TESEC Mtb Alr [2] (setting [6]); 0.195 ± 0.057 in the assay with E. coli TESEC Mtb Alr [2] (setting [7]); 0.144 ± 0.0032 in the assay with E. coli TESEC Mtb Alr [2] (setting [8]). Besides, the growth amounted to 0.382 ± 0.11 in the assay with E. coli TESEC Mtb Asd (setting [9]); 0.434 ± 0.018 in the assay with E. coli TESEC Mtb Asd (setting [10]); 0.2 ± 0.013 in the assay with E. coli TESEC Mtb DapB (setting [11]); 0.252 ± 0.041 with E. coli TESEC Mtb DapB (setting [12]); 0.421 ± 0.0066 in the assay on E. coli TESEC Mtb Alr [3] (setting [13]); 0.352 ± 0.025 in the assay with E. coli TESEC Mtb Alr [3] (setting [14]).

`Nc1ccc(S(=O)(=O)Nc2ccccn2)cc1` [Sulfapyridine]: the growth in assay [1] turned out to be 0.239 ± 0.0046; with E. coli TESEC Mtb Alr [2] (setting [4]) it was 0.295 ± 0.018; with E. coli TESEC Mtb Alr [2] (setting [5]) it was 0.261 ± 0.0053; with E. coli TESEC Mtb Alr [2] (setting [6]), 0.219 ± 0.0099; in the assay with E. coli TESEC Mtb Alr [2] (setting [7]), 0.174 ± 0.0063; with E. coli TESEC Mtb Alr [2] (setting [8]) it was 0.141 ± 0.0049. Besides, the growth in the assay with E. coli TESEC Mtb Asd (setting [9]) was 0.354 ± 0.035; in the assay on E. coli TESEC Mtb Asd (setting [10]) it was 0.412 ± 0.015; with E. coli TESEC Mtb DapB (setting [11]) it was 0.188 ± 0.02; with E. coli TESEC Mtb DapB (setting [12]), 0.215 ± 0.041; in the assay with E. coli TESEC Mtb Alr [3] (setting [13]), 0.405 ± 0.013; with E. coli TESEC Mtb Alr [3] (setting [14]) it was 0.325 ± 0.0082.

Regarding `CCc1cc(C(N)=S)ccn1` [Ethionamide], the growth is 0.243 ± 0.0035 in assay [1]; 0.294 ± 0.0077 in the assay with E. coli TESEC Mtb Alr [2] (setting [4]); 0.262 ± 0.005 in the assay with E. coli TESEC Mtb Alr [2] (setting [5]); 0.236 ± 0.036 with E. coli TESEC Mtb Alr [2] (setting [6]); 0.184 ± 0.0033 with E. coli TESEC Mtb Alr [2] (setting [7]); 0.144 ± 0.0028 with E. coli TESEC Mtb Alr [2] (setting [8]). Further, the growth with E. coli TESEC Mtb Asd (setting [9]) turned out to be 0.299 ± 0.05; with E. coli TESEC Mtb Asd (setting [10]), 0.324 ± 0.1; with E. coli TESEC Mtb DapB (setting [11]) it was 0.206 ± 0.011; with E. coli TESEC Mtb DapB (setting [12]), 0.217 ± 0.027; with E. coli TESEC Mtb Alr [3] (setting [13]), 0.406 ± 0.0087; with E. coli TESEC Mtb Alr [3] (setting [14]), 0.334 ± 0.02.
